From PubChem BioAssay AID922 (National Center for Advancing Translational Sciences (NCATS), 2007)
Records with an inconclusive call do not appear. Calls of active or inactive are those of the source. Calls follow the shape of the dose curve; as a rule, active = well fitted inhibition curve with a large enough effect in the signal ratio, with a control signal flat; inconclusive = small, poorly fitted or top-dose-only effect, or effect the other way; inactive = flat fitted curve, though single readings scatter; the % refers to the signal ratio.

Test: Confirmation Concentration-Response Assay for Identification of Small Molecule Antagonists of Stat Signaling Pathway
Settings: SIE-bla cells, IL-6 stimulated, beta-lactamase ratio, 5 h
Text: NIH Molecular Libraries Screening Centers Network [MLSCN] NIH Chemical Genomics Center [NCGC] MLSCN Grant: None NCGC Assay Overview: This assay is a retest of actives identified from the Stat signaling pathway assay (PubChem AID 446). The Stat assay is cell-based and measures Interleukin 6 (IL-6) mediated modulation of a beta-lactamase reporter gene controlled by a STAT inducible element (SIE-bla cells, Invitrogen). IL-6 is a cytokine that signals via the JAK/STAT pathway and is implicated in cancer and inflammation. SIE-bla cells are induced by IL-6 at 40 pM EC50 and inhibited by the pan JAK inhibitor, 2-(1,1-Dimethylethyl)-9-fluoro-3,6-dihydro-7H-benz[h]-imidaz[4,5-f]isoquinolin-7-one, at approximately 10 nM IC50. Plated cells were incubated overnight and on the following day, stimulated with 40 pM IL-6 for 5 hrs. The assay was stimulated with an EC50 of IL-6 to retest inhibitors of STAT signaling.
NCGC Assay Protocol Summary: Cells were trypsinized, washed in assay medium (AM, OPTI MEM with 0.5% fetal bovine serum, 0.1 mM nonessential amino acids, 1 mM sodium pyruvate, 10mM HEPES pH 7.3, 100U/ml penicillin, and 100 ug/ml streptomycin) and suspended at […] in AM. Approximately 2500 cells in 5 uL/well was dispensed into 1536-well plates and the cells were incubated overnight at 37 C. 23 nL of compound were delivered by a pin tool and 1 uL of IL-6 (40 pM final concentration in AM) was added. After plates were incubated at 37 C for 5 hrs, 1uL of detector mix (LiveBLAzerTM, Invitrogen) was added, the plates incubated at room temperature for 2.5 hrs, and fluorescence intensity at 460 and 530 nm emissions was measured at 405 nm excitation by an Envision (Perkin Elmer).

Compound	Potency
COc1ccc(C[C@@H]2C(=O)N[C@H](C)C(=O)N(C)[C@@H]3C(=O)N(C)[C@@H](Cc4ccc(O)c(c4)Oc4ccc(cc4)[C@H]3O)C(=O)N[C@@H](C)C(=O)N[C@H](C)C(=O)N2C)cc1	0.398 µM (active)
CC(C)C[C@H]1C(=O)N2CCC[C@H]2[C@]2(O)O[C@](NC(=O)[C@@H]3C=C4c5cccc6[nH]c(Br)c(c56)CC4N(C)C3)(C(C)C)C(=O)N12 (stereo partly specified)	12.6 µM (active)
CC(C)[C@H](CO)Nc1nc(Nc2cccc(Cl)c2)c2ncn(C(C)C)c2n1	5.01 µM (active)
C[C@]1(C(=O)O)[C@@H]2CC[C@@H](O2)[C@@]1(C)C(=O)O	10 µM (active)
CC[C@@H]1CN2CCc3cc(OC)c(OC)cc3[C@H]2C[C@@H]1C[C@@H]1NCCc2cc(OC)c(OC)cc21	0.398 µM (active)
CCn1cnc2c(Nc3cccc(Cl)c3)nc(N[C@@H]3CCCC[C@H]3N)nc21	3.98 µM (active)
